# Tests used:
# Experiment in all cases: PBM binding z-score (relative to random genomic background probes); higher = stronger binding; sequences stand for … in GC…GCGATTGACAGCGTAGAATGAAGG
# [1] = tested on: FXR:RXRa (NR concentration 270 nM, RXRa partner concentration 90 nM)
# Outline: (§1)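 Scanned fluorescence from custom Agilent 4×180K protein-binding microarrays was regression-normalized. Binding z-scores use random background probes as reference. Ligand-free nuclear receptor dimers were incubated on the arrays for 1 h and detected with antibodies against each partner (one per run).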
# [2] = tested on: LXRa:RXRa (NR concentration 270 nM, RXRa partner concentration 90 nM)
# Outline: as §1
# [3] = tested on: LXRa homodimer (NR concentration 270 nM)
# Outline: as §1
# [4] = tested on: LXRb:RXRa (NR concentration 270 nM, RXRa partner concentration 90 nM)
# Outline: as §1
# [5] = tested on: LXRb homodimer (NR concentration 270 nM)
# Outline: as §1
# [6] = tested on: PPARa:RXRa (NR concentration 270 nM, RXRa partner concentration 90 nM)
# Outline: as §1
# [7] = tested on: PPARg:RXRa (NR concentration 180 nM, RXRa partner concentration 90 nM)
# Outline: as §1
# [8] = tested on: PPARg:RXRa 270nM:90nM, anti-RXR (NR concentration 270 nM, RXRa partner concentration 90 nM)
# Outline: as §1
# [9] = tested on: PPARg:RXRa 30nM:10nM, anti-RXR (NR concentration 30 nM, RXRa partner concentration 10 nM)
# Outline: as §1
# [10] = tested on: PPARg:RXRa 90nM:30nM, anti-RXR (NR concentration 90 nM, RXRa partner concentration 30 nM)
# Outline: as §1
# [11] = tested on: PPARg:RXRa DBDmut IVT, anti-RXR (DBD mutation: RXRa K156A/R161A, NR concentration 270 nM, RXRa partner concentration 90 nM)
# Outline: as §1
# [12] = tested on: PPARg:RXRa IVT, anti-PPARg (NR concentration 270 nM, RXRa partner concentration 90 nM)
# Outline: as §1
# [13] = tested on: PPARg DBDmut:RXRa IVT, anti-PPARg (DBD mutation: PPARg1 K132A/R137A, NR concentration 270 nM, RXRa partner concentration 90 nM)
# Outline: as §1
# [14] = tested on: PPARg DBDmut IVT, anti-PPARg (DBD mutation: PPARg1 K132A/R137A, NR concentration 270 nM)
# Outline: as §1
# [15] = tested on: PPARg homodimer (NR concentration 180 nM)
# Outline: as §1
# [16] = tested on: PXR:RXRa (NR concentration 270 nM, RXRa partner concentration 90 nM)
# Outline: as §1
# [17] = tested on: PXR homodimer (NR concentration 270 nM)
# Outline: as §1
# [18] = tested on: RARa:RXR (NR concentration 270 nM, RXRa partner concentration 90 nM)
# Outline: as §1
# [19] = tested on: RARa homodimer (NR concentration 270 nM)
# Outline: as §1
# [20] = tested on: RARb:RXRa (NR concentration 270 nM, RXRa partner concentration 90 nM)
# Outline: as §1
Sequence,PBM binding z-score [1],PBM binding z-score [2],PBM binding z-score [3],PBM binding z-score [4],PBM binding z-score [5],PBM binding z-score [6],PBM binding z-score [7],PBM binding z-score [8],PBM binding z-score [9],PBM binding z-score [10],PBM binding z-score [11],PBM binding z-score [12],PBM binding z-score [13],PBM binding z-score [14],PBM binding z-score [15],PBM binding z-score [16],PBM binding z-score [17],PBM binding z-score [18],PBM binding z-score [19],PBM binding z-score [20]
CGAACTAGGTCAGAACAGGGCAGTGAAGGATGAT,1.43,0.861,-0.154,0.436,-0.443,3.09,5.03,4.3,1.73,3.33,7.23,7.22,1.72,-0.191,1.19,1.26,0.00717,0.81,0.0682,3.15
AATACAGGGTCACTAGACCAGAGTAGGTACGAAT,5.74,4.72,0.962,3.65,0.659,5.33,6.24,5.76,2.72,4.31,2.98,4.48,1.64,0.757,1.41,3.05,0.6,4.02,0.657,4.12
GCTAGCTGGTCAGTAAAAGGTCACACACCGGTCG,3.2,4.47,4.35,3.88,0.195,4.21,2.43,4.13,1.46,3.75,0.546,2.35,0.0238,-0.213,5.71,5.04,0.209,6.16,2.36,4.23
ACTCGGAGGACAAAGGTCAGAGGTACGCCAGTGA,4.04,4.06,1.7,3.26,-0.137,5.14,7.26,6.74,4.88,7.16,0.77,3.42,0.61,0.441,3.17,3.86,0.587,4.61,0.603,4.43
TCGAGTAGGCTACCAATGGGGCATTCAGCTTTCT,-0.523,-0.102,-1.06,-0.127,-1.18,0.0161,-0.358,0.198,1.19,0.625,1.55,0.414,-0.67,-1.72,-1.23,-0.438,-0.888,-0.72,-1.3,-0.208
GCATATAGGTACTACAAGGTGAAAGTCCGATTGT,0.689,-0.132,-0.343,0.0572,-0.233,0.972,0.697,0.784,0.264,0.566,1.67,1.24,0.887,0.583,0.651,0.2,-0.351,1.36,-0.147,0.285
AGTCAAAGTTCAGGCCGAGGTAACGTAAAGCACG,4.1,4.03,1.27,1.71,0.0903,3.25,4.14,5.07,1.71,4.1,-0.249,1.8,0.687,0.000554,2.4,3.17,1.77,3,0.163,4.4
GGAACAAGGGCAAAGTTGATAGCATCTGTCGACG,0.623,0.618,-0.274,0.612,-0.0187,3.56,5.8,6.3,5.66,6.8,2.8,3.73,0.621,-0.078,0.637,0.784,0.0632,0.948,0.248,2.42
CCTCGGAGGACAGAATGTCAGAGCTGTCCGCTTT,-0.31,-0.467,-0.713,-1.01,-0.428,-0.27,-0.416,-0.901,-0.655,-1.09,-0.17,-1.04,-1.38,-1.68,0.0941,-0.762,-0.458,-0.687,-0.242,0.241
CGAACTAGGTCATTGCCAGGACAGTGAATAGTAA,3.98,2.75,0.491,1.6,-0.019,4.39,6.96,6.06,3.25,5.51,8.25,7.95,1.34,0.503,1.04,1.4,0.261,1.87,0.423,3.44
ATCGAAAGGTCGACGAGGTGAGTAGACACCGTTT,4.89,3.41,-0.158,2.75,0.205,4.45,3.11,3.63,1.22,2.45,0.417,2.09,0.633,0.273,1.49,2.93,0.455,3.91,0.813,3.89
CAAATTAGGTCACAGAGGTCAAAGTCCGTGCGTA,7.48,6.57,7.83,6.26,2.94,6.44,9.76,8.05,6.42,8.29,8.01,8.49,2.82,1.45,5.32,6.74,11.4,7.4,3.41,5.27
GCTTACGGGTCAAAGGTTATCGCATGAATAGAAT,7.98,5.85,0.561,5.81,0.413,6.94,11.7,9.26,8.55,10.3,5.17,6.06,0.968,0.942,2.75,6.19,0.364,8.16,0.571,4.76
TCTAGTAGGTTAGGGGCATTCAGAATGGCGTCGA,0.875,0.688,0.102,1.21,0.903,1.94,2,3.69,3.42,3.55,4.9,4.09,0.212,0.421,1.07,0.642,0.791,0.791,0.549,1.35
CTTACTGGGCCATCAGGTCATTGATATCAACGTT,1.85,1.35,1.05,1.68,0.217,3.84,4.85,5.22,2.74,4.87,6.66,6.83,2.49,2.61,1.66,1.94,0.966,2.45,0.185,2.26
